Measured values as given in PubChem BioAssay AID2111 (National Center for Advancing Translational Sciences (NCATS), 2009).
Where “and” joins values, the source holds several entries; their conditions need not be identical. Identical values can stand only once. Calls of active or inactive are those of the source. The call rests on the fitted dose curve; in most records, active means well fitted curve in either direction with a large enough effect; inconclusive means small, poorly fitted or top-dose-only effect; inactive means no such curve, though single readings can be large or run the other way.

What follows are molecules tested against Lysosomal alpha-glucosidase (Homo sapiens) (UniProt P10253) (assay: Confirmation of Inhibitors and Activators of Human alpha-Glucosidase From Spleen Homogenate Using an Alternate Red Fluorescent Susbtrate). Conditions: resorufin-glucoside fluorescence; series mostly up to 62.8 µM.
Text: NIH Chemical Genomics Center [NCGC] NIH Molecular Libraries Probe Production centers Network [MLPCN] MLPCN Grant: 1R03MH084841-01 Assay Submitter (PI): Wei Zheng NCGC Assay Overview: Alpha-glucosidase is responsible for hydrolysis of terminal, non-reducing 1,4-linked alpha-D-glucose residues with release of alpha-D-glucose. It is a lysosomal hydrolase that is required for the degradation of a small percentage (1-3%) of cellular glycogen in human. Deficiency of this enzyme results in glycogen-storage disease type II (GSDII), also referred to as Pompe disease, an autosomal recessive disorder. Structurally normal glycogen is accumulated in lysosomes and cytoplasm in affected patients, primarily in muscle tissues. Excessive glycogen storage within lysosomes may interrupt normal functioning of other organelles and leads to cellular injury. In turn, this leads to enlargement and dysfunction of the entire organ involved (eg, cardiomyopathy and muscle weakness). It has reported that the improper folding and trafficking of alpha-glucosidase resultinged from the genetic mutations may account for a significant number of Pomrope patients. […] We optimized this alpha-glucosidase assay in 1536-well plate format for identifying the novel small molecule inhibitors with the structures other than the sugar analogs in order to develop the new pharmacological chaperones. In particular, this assay is directed towards discovering compounds active in a more natural setting, tissue homogenate, that may have been missed by screens of the purified enzyme under more stringent conditions. This assay attempted to confirm hits from the primary screening using an alternate fluor than the primary screen used.
NCGC Assay Protocol Summary: This is a fluorogenic enzyme assay with Resorufin-alpha-D-glucopyranoside as the substrate and human spleen homogenate containing alpha-glucosidase as the enzyme preparation. Upon hydrolysis of this fluorogenic substrate, the resulting product, resorufin (which excites at 573 nm and emits at 610 nm) can be detected by a fluorescence plate reader. Data were normalized to the controls for basal activity (without enzyme) and 100% activity (with enzyme). The AC50 values were determined from concentration-response data modeled with the standard Hill equation. Assay buffer: 50 mM citric acid (titrated with potassium phosphate to pH 5.0), 0.01% Tween-20 (pH 5.0 is an optimal condition for this enzyme assay) 1536-well assay protocol for the alpha-glucosidase from human spleen homogenate: (1) Add 2 ul/well spleen homogenate (1 ug) (2) Add 23 nL compounds in DMSO solution. The final titration was 0.5 nM to 58 uM. (3) Add 2 ul of substrate (1 mM final) (4) Incubate at 37 C for 40 min (5) Add 2 ul stop solution (1M NaOH and 1M Glycine mixture, pH 10) (6) Detect the assay plate in a ViewLux plate reader (PerkinElmer) with […]. Keywords: Alpha-glucosidase, Pompe Disease, pharmacological chaperone, chaperone therapy, high throughput screening, alpha-glucosidase inhibitor, MLSMR, MLSCN, NIH Roadmap, qHTS and NCGC

SMILES	Potency
O=Cc1ccc(N2CCN(S(=O)(=O)c3ccc4c(c3)CC(=O)N4)CC2)cc1	5.17 µM [inhibitor] (active)
CCCN1CNc2c(c(=O)[nH]c(=S)n2CCc2cccc(C)c2)C1	15.8 µM (active)
O=S(=O)(c1ccc(Cl)cc1)N1CCN(c2nc(Nc3cc(Cl)ccc3O)nc3ccccc23)CC1	inactive
CCCN1CNc2c(c(=O)[nH]c(=S)n2CCc2ccc(OC)c(OC)c2)C1	8.91 µM (active)
CCCN1CNc2c(c(=O)[nH]c(=O)n2CCc2ccc(OC)c(OC)c2)C1	15.8 µM (active)
CCCN1CNc2c(c(=O)[nH]c(=S)n2CCc2ccc(OC)cc2)C1	25.1 µM (active)
CCCN1CNc2c(c(=O)[nH]c(=S)n2CCc2ccc(Cl)cc2Cl)C1	7.94 µM (active)
CC(=O)c1ccc(N2CCN(S(=O)(=O)c3ccc4c(c3)n(C)c(=O)n4C)CC2)cc1	inactive
CCCN1CNc2c(c(=O)[nH]c(=S)n2CCc2cccc(Cl)c2)C1	15.8 µM (active)
CCCN1CNc2c(c(=O)[nH]c(=S)n2CCc2ccc(OCC)c(OCC)c2)C1	7.94 µM (active)
O=C1Cc2cc(S(=O)(=O)N3CCN(c4ccc(F)cc4)CC3)ccc2N1	59.5 µM [inhibitor] (active)
CC(=O)c1ccc(N2CCN(S(=O)(=O)c3ccc4c(c3)CC(=O)N4)CC2)cc1	1.03 µM [inhibitor] (active) and 943 nM [inhibitor] (active) and 2.06 µM [inhibitor] (active)
O=C1Cc2cc(S(=O)(=O)N3CCNCC3)ccc2N1	inactive
CCCN1CNc2c(c(=O)[nH]c(=S)n2CCc2cccc(OC)c2)C1	10 µM (active)
CCCN1CNc2c(c(=O)[nH]c(=S)n2CCc2cc(Cl)cc(Cl)c2)C1	12.6 µM (active)
CC(=O)c1ccc(N2CCN(S(=O)(=O)c3ccc4c(c3)CCCC(=O)N4)CC2)cc1	inactive
CC(=O)c1ccc(N2CCN(S(=O)(=O)c3cc4c(cc3Cl)NC(=O)C4)CC2)cc1	4.61 µM [inhibitor] (active) and 3.66 µM [inhibitor] (active)
CCCN1CNc2c(c(=O)[nH]c(=S)n2CCCc2ccccc2)C1	35.5 µM (active)
CCCN1CNc2c(c(=O)[nH]c(=S)n2CCc2cc(C)ccc2C)C1	8.91 µM (active)
O=C1Cc2cc(S(=O)(=O)N3CCN(c4ccc(C(F)(F)F)cc4)CC3)ccc2N1	inactive

SMILES	Potency
CC(=O)c1ccc(N2CCN(C(=O)c3ccc4c(c3)CC(=O)N4)CC2)cc1	inactive
CC(=O)N1CCN(S(=O)(=O)c2ccc3c(c2)CC(=O)N3)CC1	14.9 µM [inhibitor] (active)
CC(=O)c1ccc(N2CCN(S(=O)(=O)c3ccc4c(c3)CC(C)N4C(C)=O)CC2)cc1 (stereo not given)	inactive
O=c1[nH]cc(CCc2ccccc2)c2ncncc12	inactive
CC(=O)N1CCN(c2ccc(NS(=O)(=O)c3ccc4c(c3)CC(=O)N4)cc2)CC1	inactive
CCCN1CNc2c(c(=O)[nH]c(=S)n2CCc2ccc(Cl)c(Cl)c2)C1	8.91 µM (active)
COc1cccc(CCn2c(N)cc(=O)[nH]c2=S)c1OC	inactive
CCCN1CNc2c(c(=O)[nH]c(=S)n2CCc2cc(OC)cc(OC)c2)C1	7.94 µM (active)
CCCN1CNc2c(c(=O)[nH]c(=S)n2CCc2ccc(OC)cc2OC)C1	8.91 µM (active)
CCCN1CNc2c(c(=O)[nH]c(=S)n2CCC(C)(C)C)C1	inactive
CCCN1CNc2c(c(=O)[nH]c(=S)n2CCc2c(Cl)cccc2Cl)C1	5.01 µM (active)
O=C1Cc2cc(S(=O)(=O)N3CCN(c4ccc(O)cc4)CC3)ccc2N1	11.9 µM [inhibitor] (active)
CCCN1CNc2c(c(=O)[nH]c(=S)n2CCc2ccccc2Cl)C1	11.2 µM (active)
COc1ccc(CCn2c3c(c(=O)[nH]c2=S)CN(C)CN3)cc1OC	31.6 µM (active)
CCCN1CNc2c(c(=O)[nH]c(=S)n2CCc2ccc(C)c(C)c2)C1	7.94 µM (active)
c1csc(-c2nc(NCC3CCCO3)c3ccccc3n2)c1 (stereo not given)	inactive
CCCN1CNc2c(c(=O)[nH]c(=S)n2CCc2ccc(Cl)cc2)C1	11.2 µM (active)
COc1ccc(CCn2c3c(c(=O)[nH]c2=S)CN(CC(C)C)CN3)cc1OC	6.31 µM (active)
CCCN1CNc2c(c(=O)[nH]c(=S)n2CCc2ccsc2)C1	28.2 µM (active)
OCCNc1nc(-c2cccs2)nc2ccccc12	inactive
